In PubChem BioAssay (NCI):
Compounds without any hit were thinned out: in the full panel of roughly 83,000, 20% have a hit.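 Testing used 96-well plates and a 48-hour single-concentration exposure. Example: -40 means 40% of the starting cells died.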 Unmarked numbers belong to inactive results. Activity calls are given as the source filed them. The calls were made as follows: active = growth percent below 10; inactive = the rest.

Columns and labels:
Assay in all cases: NCI-60 one-dose screen, 48 h (100 = growth as untreated, 0 = no growth, -100 = all killed)
Conditions in all cases: 10 µM unless noted
HCT-15 colon = system: HCT-15 colon
HT29 colon = system: HT29 colon
SNB-75 CNS = system: SNB-75 CNS
SNB-19 CNS = system: SNB-19 CNS
PC-3 prostate = system: PC-3 prostate
UACC-62 melanoma = system: UACC-62 melanoma
LOX IMVI melanoma = system: LOX IMVI melanoma
SK-MEL-28 melanoma = system: SK-MEL-28 melanoma
SK-MEL-2 melanoma = system: SK-MEL-2 melanoma
EKVX NSCLC = system: EKVX NSCLC
SN12C renal = system: SN12C renal
UO-31 renal = system: UO-31 renal
TK-10 renal = system: TK-10 renal
ACHN renal = system: ACHN renal
A498 renal = system: A498 renal
CCRF-CEM leukemia = system: CCRF-CEM leukemia
MOLT-4 leukemia = system: MOLT-4 leukemia
SK-MEL-5 melanoma = system: SK-MEL-5 melanoma
CAKI-1 renal = system: CAKI-1 renal
U251 CNS = system: U251 CNS

| SMILES | growth (HCT-15 colon) | growth (HT29 colon) | growth (SNB-75 CNS) | growth (SNB-19 CNS) | growth (PC-3 prostate) | growth (UACC-62 melanoma) | growth (LOX IMVI melanoma) | growth (SK-MEL-28 melanoma) | growth (SK-MEL-2 melanoma) | growth (EKVX NSCLC) | growth (SN12C renal) | growth (UO-31 renal) | growth (TK-10 renal) | growth (ACHN renal) | growth (A498 renal) | growth (CCRF-CEM leukemia) | growth (MOLT-4 leukemia) | growth (SK-MEL-5 melanoma) | growth (CAKI-1 renal) | growth (U251 CNS) [%] |
| --- | --- | --- | --- | --- | --- | --- | --- | --- | --- | --- | --- | --- | --- | --- | --- | --- | --- | --- | --- | --- |
| O=c1ccccc(-c2ccc(Br)cc2)c1O | 26.3% | 21.9% | 31.4% | 13% | 29.5% | -49.3% (active) | 4.54% (active) | 23.2% | 12% | 6.92% (active) | 6.62% (active) | -10.6% (active) | 21.5% | 6.35% (active) | 31.7% | 3.29% (active) | 5.09% (active) |  |  |  |
| C=CC(=O)Nc1cccc(Nc2nc(SC)nc(-c3cccc([N+](=O)[O-])c3)c2C#N)c1 | 52.2% | 33.7% | 23.2% | 79.5% | 37.5% | 65.7% |  | 25.3% | 46.8% | 53.2% | 62.9% | 60.8% | 32.1% | 55.6% | -1.13% (active) | 72.2% | 59.8% | 55.2% | 42.6% |  |
| CC(C)C[C@@H](NC(=O)[C@@H](Cc1ccccc1)NC(=O)c1cnccn1)B1Oc2ccc(C[C@H](NC(=O)[C@H](Cc3ccc4c(c3)OB([C@@H](CC(C)C)NC(=O)[C@@H](Cc3ccccc3)NC(=O)c3cnccn3)O4)NC(=O)[C@@H](N)CC3CCC4OB([C@@H](CC(C)C)NC(=O)[C@@H](CC5CCCCC5)NC(=O)C5CNCCN5)OC4C3)C(=O)NCCCC[C@@H]3NC(=O)[C@@H](Cc4ccccc4)NC(=O)[C@H](CC(=O)O)NC(=O)CNC(=O)[C@H](CCCNC(=N)N)NC3=O)cc2O1 (some centres undefined) | -49.1% (active) | -61.9% (active) | -64% (active) | -24.7% (active) | -48.4% (active) | -73.8% (active) | -87.9% (active) | -31.7% (active) | -15.9% (active) | -16.4% (active) | -40.2% (active) | -27.2% (active) | -77.8% (active) | -11.9% (active) | -96% (active) | 2.22% (active) | 1.17% (active) |  | -40.9% (active) |  |
| COc1cccc(-c2nc3sccn3c2-c2ccnc(NCCCNS(=O)(=O)c3cccc(Cl)c3)c2)c1 | 28.7% | 54.5% | 51.8% | 66.3% | 21.7% | -7.03% (active) |  | 67.4% | 39.8% |  | 45.5% | 20.4% | 71.5% | 37.5% | 54.4% | 18.1% | 9.9% (active) | -12.5% (active) | 25.9% |  |
| O=S(=O)(Nc1ccc(OC(F)F)cc1)c1ccc(-c2cnc(C3CC3)o2)cc1 | 38.4% | 55.6% | 42.7% | 75.8% | 67.6% | 44% | 72% | 85.3% | 63.9% |  | 77.5% | 60.2% | 102% | 79.4% | 16.9% | 66.8% | 50.1% | 57.7% | 47.2% |  |
| COc1cccc(-c2nc3sccn3c2-c2ccnc(NCCCNS(=O)(=O)c3cccc(F)c3)c2)c1 | 13.7% | 38.7% | 29.3% | 55% |  | -32.7% (active) | 23.7% | 42.6% | 7.47% (active) | 31% | 28.5% | 11.4% | 61.1% | 20.7% | 64.4% | 9.96% (active) | 3.29% (active) | -31.2% (active) | 19.7% |  |
| O=[N+]([O-])c1cnc(N2CCN(CC3CC3)CC2)nc1N1CCN(CC2CC2)CC1 | 96% | 87% | 81% | 100% |  | 110% | 99.6% | 91.3% | 98.5% | 86.5% | 98.2% | 80.2% | 102% | 104% | 86.6% | 106% | 103% | 99.5% | 92.5% |  |
| CC(=O)O[C@H]1CC[C@]2(C)[C@H]3CC=C4[C@@H]5CC(C)(C)CC[C@]5(C(=O)NCCNCCNCCN)CC[C@@]4(C)[C@]3(C)CC[C@H]2C1(C)C | -74.8% (active) | -47.7% (active) | 71% | 92.6% |  | 93.9% | -98.9% (active) | 93.1% | 96.9% | 81.9% | 89.5% | 79.1% | 97.2% | -25.4% (active) | 54.6% | -9.21% (active) | -13% (active) | 90.7% | 77.8% |  |
| O=C1NC(=Nc2ccc(O)cc2)S/C1=C\c1cccc(Cl)c1 | 30.1% | 109% | 70.9% | 73.5% |  | 80.9% | 53.4% | 94.7% | 109% | 84.2% | 82% | 42.5% | 97.3% | 84.5% | 50.1% | 27.1% | 45.4% | 70.6% | 70% |  |
| COc1cccc(Nc2nc(SC)nc(-c3cccc([N+](=O)[O-])c3)c2C#N)c1 | 79.2% | 78% | 34% | 67.2% |  | 78.5% | 64.9% | 76.3% | 96.3% | 64.7% | 68.8% | 26.7% | 75.8% | 23.9% | 78.5% | 99.6% | 98.2% | 87.2% | 60.1% |  |
| COc1nc2c(c(=O)n1C)CN(Cc1ccccc1)C=N2 | 105% | 109% | 78% | 91.1% |  | 116% | 98.1% | 108% | 106% | 111% | 116% | 77.3% |  | 106% | 131% | 103% | 105% | 111% | 98.1% |  |
| CC(=O)O[C@H]1[C@@H]2OC(=O)C(CSc3ccccc3)[C@@H]2C[C@H]2O[C@]2(C)CC/C=C(\C)CCC[C@@H]1C (some centres undefined) | 12.8% | 19.5% | 37.1% | 68% |  | 38.3% | 28.4% | 37.7% | 35.6% |  | 31.6% | 11.7% | -5.98% (active) | 33.5% | 116% | 52.4% | 22.7% | 47% | 2.92% (active) |  |
| C=CC(=O)Nc1cccc(-c2nc(SC)nc(NCc3ccccc3)c2C#N)c1 | 58.4% | 62.2% | 19.6% | 54.8% |  | 61% | 65.8% | 82.4% | 60.8% | 44% | 42.1% |  | 69.1% | 50.6% | -1.24% (active) | 60.3% | 49.1% | 74% | 40.5% |  |
| CCOc1nc(-c2ccccc2)cc2c(O)c(C(=O)N/N=C/c3ccc(O)cc3O)[nH]c(=O)c12 | 23.9% | 48.3% | 59.6% | 43.2% |  | 9.73% (active) | -0.51% (active) | 60% | -8.71% (active) | 36.2% | 39.1% | -13.2% (active) | 52.1% | 9.99% (active) | 65.3% | -33.9% (active) | 17.3% | 21.9% | 8.55% (active) |  |
| OC(COc1cccc2ccccc12)CN1CCN(c2ccccc2Cl)CC1 (centres undefined) | 99% | 85.7% | 86.7% | 83.4% |  | 93.9% | 92.6% | 112% | 44.6% | 102% | 105% | 85.1% | 100% | 102% | 90% |  | 107% | 90.7% |  |  |
| CC(C)c1c(C(=O)c2ccccc2)c(-c2ccccc2)c(-c2ccc(F)cc2)n1CC[C@@H](O)C[C@@H](O)CC(=O)O | 47.5% | 106% |  | 57.4% |  | 16.6% |  | 65.4% | 36.2% | 68.2% | 31.9% | 72% | 116% | 25.3% |  | 81.4% | 87.6% |  | 21.6% |  |
| Cn1cc(-c2nonc2-c2c[nH]c3ccc(F)cc23)c2cccnc21 | 62.3% | 99.3% | 56.3% | 90.2% |  | 64.4% | 85.3% | 98.4% | 90.1% | 63% | 85.5% |  | 85.9% | 78.5% | 85.1% | 83% | 63.4% | 78.2% | 63.9% |  |
| CC[C@@H]1O[C@H](O[C@@H](c2cnc[nH]2)[C@H](NC(=O)c2nc([C@H](CC(N)=O)NC[C@@H](N)C(N)=O)nc(N)c2C)C(=O)N[C@H](C)[C@H](O)[C@H](C)C(=O)N[C@@H](C(=O)NCCc2nc(-c3nc(C(=O)NCCCCN=C(N)N)cs3)cs2)[C@@H](C)O)[C@H](O[C@@H]2O[C@H](CO)[C@H](O)[C@H](OC(N)=O)[C@@H]2O)[C@H](C)[C@@H]1C | 45.1% | 53.9% |  | 45.9% | 71.2% | 37.5% |  | 87.6% | 101% | 91.8% | 21.9% | 23.2% | 71.9% |  | 78.2% | 80.5% | 46.8% |  |  | 35.3 |
| O=S(=O)(Nc1ccc(Cl)c(F)c1)c1ccc(-c2cnc(C3CC3)o2)cc1 | 21.1% | -6.67% (active) | -7.32% (active) | 44.9% |  | 24.8% | 40.3% | 58.5% | 31.9% | 34.4% | 47.6% |  | 45.5% | 47.5% | -16.1% (active) | 19.9% | 28.6% | 17.4% | 32.1% |  |
| COc1ccc(Nc2nc(SC)nc(-c3cccc([N+](=O)[O-])c3)c2C#N)cc1 | 78.6% | 70.3% | 10.3% | 79% |  | 69.5% | 70.8% | 84.9% | 94.9% | 70.5% | 64.5% | 17.7% | 84% | 16.9% | 57.8% | 114% | 99.8% | 70.9% | 63% |  |
| C=CC(=O)Nc1cccc(-c2nc(SC)nc(NCCN3CCOCC3)c2C#N)c1 | 90.1% | 89.4% | 44.8% | 88.5% |  | 86.7% | 85.5% | 114% | 82.6% | 86.5% | 81.2% | 61.4% | 134% | 80.8% | 78.3% | 95.6% | 75.9% | 94.9% | 86.2% |  |
| O=C(N=Nc1c(O)[nH]c2ccccc12)c1cc(-c2ccccc2)on1 | 102% | 104% | 53.7% | 100% |  | 99.6% |  | 108% | 108% | 92% | 96% |  | 123% | 97.2% | 103% | 107% | 104% | 100% | 86.7% |  |
| COc1cc2c(cc1-c1c(C)noc1C)ncc1nc(C3CCC(F)(F)CC3)n([C@H](C)COC(F)F)c12 | 16.8% | 17.3% | 37% | 47.7% |  | 17.8% |  | 54.4% | 65.7% | 48.1% | 51% | 25.3% | 27.1% | 37.5% | -22.8% (active) | 50.3% | 48.9% |  | 35.4% |  |
